Reference: PubChem BioAssay
Values joined by “and” are separate entries in the source; they are usually repeats but may differ in a detail not shown here. Equal values may be shown once. Active and inactive are the calls of the source.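 How the source made its calls, unless noted: active means compounds whose cell count with miR-34 switched on is under 0.7 times the count with it off; inactive means the rest.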

Legend:
[1] = test system: Aerobactin synthetase IucA (Klebsiella pneumoniae); experiment: inhibition of K. pneumoniae IucA enzyme – biochemical, Tocris library, absorbance (AID 1345561; call rule not given here;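 further: 100% = enzyme without compound and 0% = no enzyme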); settings: purified IucA enzyme assay, absorbance (OD) read-out; stronger effect = lower value;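 tested at 8 µM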
[2] = viability loss with induced miR-34 in A549 – imaging, A549 dox-inducible miR-34, nuclei and caspase counts, primary screen (AID 1347080); settings: A549 miR-34 inducible, Hoechst nuclei count, 48 h
[3] = galactose survival enhancers in mitochondrial complex I cybrids – cell-based, galactose medium, ATP luminescence, primary screen (AID 1645843;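 active means z-score of at least 1.8 in each of two replicates, scored against plate mean and spread of sample wells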;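 further: positive z means more ATP and so rescue of galactose-driven cybrid death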); settings: complex I mutant cybrid cells, 72 h, stronger effect = higher value
[4] = stronger effect = lower value, cell number ratio, induced over uninduced
[5] = measured here: relative caspase fold change +Dox/-Dox
[6] = measured here: total cells with miR-34 induction, stronger effect = lower value
[7] = measured here: total cells without miR-34 induction

Row | Structure (SMILES) | remaining activity [1] | fold change [2, 4] | fold change [2, 5] | cell count [2, 6] | cell count [2, 7] | z-score [3]
1 | N[C@@H](CSS(=O)(=O)O)C(=O)O | 94.5% (inactive) | 0.893 (inactive) | 0.93 | 8240 | 9220 | -0.57 (inactive)
2 | O/N=C/c1ccc(-c2ccc(O)c(F)c2)c(Cl)c1O | 117% (inactive) | 0.891 (inactive) | 1.26 | 7880 | 8840 | -0.63 (inactive)
3 | COc1oc(=O)c2cc(N)ccc2c1Cl | 95.9% (inactive) | 0.989 (inactive) | 1.44 | 8640 | 8740 | -0.37 (inactive)
4 | O=C(Nc1ccc(C(F)(F)F)cn1)N1CCN(c2ncccc2C(F)(F)F)CC1 | 86.8% (inactive) | 0.952 (inactive) | 1.39 | 6230 | 6540 | -0.475 (inactive)
5 | O=C(NCCN1CCCCC1)c1ccc(I)cc1 | 103% (inactive) | 0.954 (inactive) | 0.747 | 9320 | 9760 | 0.155 (inactive)
6 | Cc1nc2ccc(NC(=O)Nc3ccnc4cccnc34)cc2o1 | 111% (inactive) | 0.867 (inactive) | 0.84 | 7250 | 8360 | 1.19 (inactive)
7 | COC(=O)Nc1ccc2[nH]cc(CCNC(C)=O)c2c1 | 121% (inactive) | 0.99 (inactive) | 0.823 | 8200 | 8280 | -0.205 (inactive)
8 | N#C/C(=C\c1ccc(O)c(O)c1)C(=O)OCCc1cccs1 | 110% (inactive) | 0.871 (inactive) | 1.36 | 8430 | 9690 | -0.59 (inactive)
9 | CC(=Nc1ccccc1N)c1c(C)cc(=O)n(O)c1O | 117% (inactive) | 1.16 (inactive) | 0.955 | 3450 | 2970 | -0.105 (inactive)
10 | C[C@@H]1O[C@@]2(CS1)CN1CCC2CC1 (racemic) | 111% (inactive) | 0.892 (inactive) | 1.88 | 8540 | 9570 | 0.375 (inactive)
11 | O=[N+]([O-])c1cc2nc(O)c(O)nc2cc1[N+](=O)[O-] | 103% (inactive) | 0.896 (inactive) | 1.68 | 8310 | 9280 | -0.355 (inactive)
12 | Clc1cccc(C=NC=Nc2cccc(Cl)c2)c1 | 117% (inactive) | 0.902 (inactive) | 0.788 | 8200 | 9090 | 0.99 (inactive)
13 | OC1CCC(Nc2nc(-c3ccccc3)nc3[nH]ccc23)CC1 (centres undefined) | 112% (inactive) | 0.975 (inactive) | 1.31 | 8990 | 9220 | 1.67 (inactive)
14 | CNC(=O)[C@H]1O[C@@H](n2cnc3c(NCc4cccc(I)c4)ncnc32)[C@H](O)[C@@H]1O | 116% (inactive) | 0.865 (inactive) | 0.723 | 8280 | 9570 | 2.99 (active)
15 | Nc1nc2c(nc(Br)n2[C@@H]2O[C@@H]3COP(=O)(O)O[C@H]3[C@H]2O)c(=O)[nH]1 | 113% (inactive) | 0.972 (inactive) | 0.761 | 9650 | 9930 | -0.25 (inactive)
16 | CCCCCCCC/C=C\CCCCCCCC(=O)N[C@@H](CO)Cc1ccc(O)cc1 | 129% (inactive) | 0.903 (inactive) and 0.933 (inactive) | 1.11 and 0.626 | 5590 and 5540 | 6200 and 5940 | -0.83 (inactive)
17 | O=c1[nH]ccc2c(S(=O)(=O)N3CCCNCC3)cccc12 | 105% (inactive) | 0.922 (inactive) | 0.813 | 9480 | 10300 | -0.145 (inactive)
18 | CC(=O)NC1=NN(C(C)=O)C(C)(c2ccccc2)S1 (centres undefined) | 109% (inactive) | 1.17 (inactive) | 2.25 | 1640 | 1400 | -0.275 (inactive)
19 | O=C(/C=C/c1ccccc1)NC(NC(=S)Nc1cccc2cccnc12)C(Cl)(Cl)Cl (centres undefined) | 124% (inactive) | 1.01 (inactive) | 1.71 | 4630 | 4560 | -0.47 (inactive)
20 | COC(=O)c1sccc1S(=O)(=O)Nc1ccc(Nc2ccccc2)cc1OC | 87.9% (inactive) | 0.862 (inactive) | 1.31 | 6450 | 7480 | -0.495 (inactive)
21 | COc1cc(Br)c(S(=O)(=O)Nc2ccc(Cl)c(O[C@@H]3CCN(C)C3)c2)cc1OC | 112% (inactive) | 0.925 (inactive) | 1.74 | 5240 | 5660 | -0.645 (inactive)
22 | NC(=NCCc1ccc(I)cc1)SCCCC1CNCN1 (centres undefined) | 98% (inactive) | 1.01 (inactive) | 0.754 | 6720 | 6680 | -0.645 (inactive)
23 | N[C@@H](C(=O)O)c1ccc(O)c(C(=O)O)c1 | 100% (inactive) | 0.932 (inactive) | 0.807 | 8680 | 9320 | -0.18 (inactive)
24 | COc1ccccc1N1CCN(CCN2C(=O)c3ccccc3C(C)(C)C2=O)CC1 | 124% (inactive) | 1.04 (inactive) | 1.01 | 7580 | 7320 | -0.455 (inactive)
